In PubChem BioAssay (NCI):
Compounds without any hit were thinned out: in the full panel of roughly 83,000, 20% have a hit.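 Assay: single dose, 48 h. Readout: percent growth (0 = no net growth; negative = cell death). Active: <10.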 A number with no mark means an inactive call. Calls of active or inactive are those of the source.

Legend:
Assay in all cases: NCI-60 one-dose screen, 48 h (100 = growth as untreated, 0 = no growth, -100 = all killed)
Details in all cases: 10 µM unless noted
HCT-15 colon = test system: HCT-15 colon
HT29 colon = test system: HT29 colon
U251 CNS = test system: U251 CNS
PC-3 prostate = test system: PC-3 prostate
UACC-62 melanoma = test system: UACC-62 melanoma
LOX IMVI melanoma = test system: LOX IMVI melanoma
SK-MEL-28 melanoma = test system: SK-MEL-28 melanoma
SNB-19 CNS = test system: SNB-19 CNS
SK-MEL-5 melanoma = test system: SK-MEL-5 melanoma
SNB-75 CNS = test system: SNB-75 CNS

Compound	growth (HCT-15 colon)	growth (HT29 colon)	growth (U251 CNS)	growth (PC-3 prostate)	growth (UACC-62 melanoma)	growth (LOX IMVI melanoma)	growth (SK-MEL-28 melanoma)	growth (SNB-19 CNS)	growth (SK-MEL-5 melanoma)	growth (SNB-75 CNS)
NC(=O)c1nc2c([nH]c1=O)CCCC2	102%	101%	106%	101%	106%	99.1%	103%	–	–	–
c1ccc(-c2n(Cc3ccc4ccccc4n3)c3ccccc3[n+]2Cc2ccc3ccccc3n2)cc1	47.9%	0.506% (active)	12.1%	5.27% (active)	-45% (active)	-75.8% (active)	-4.75% (active)	10.6%	–	–
Cc1cc(Cl)c2c(Cl)ccc(Cl)c2n1	95.4%	102%	–	96.3%	105%	103%	113%	107%	102%	–
CSC1=CC(=O)c2ccccc2C1=O	101%	103%	92.2%	67.3%	79.7%	68.5%	–	94.2%	–	–
COC(=O)c1c2c(c(C)[n+]([O-])c1C)C(=O)C=C(NCc1ccc(F)c(Cl)c1)C2=O	-70.4% (active)	–	-21.7% (active)	-1.13% (active)	-70.8% (active)	-64.5% (active)	-11.8% (active)	-48.5% (active)	-97.7% (active)	-96.9% (active)
Cn1c2c(cc(S(=O)(=O)c3ccccc3)c1=O)CCc1c-2cnn1-c1cccc(Cl)c1	96.7%	91.3%	–	83.1%	84.6%	93.4%	94.7%	97%	83.3%	–
C=C(C)CCCC(C)CC#N (configuration not stated)	101%	93.9%	–	95.7%	111%	99.2%	106%	110%	99.7%	–
O=C(C[Si](CC(=O)c1cccc(C(F)(F)F)c1)CC(=O)c1cccc(C(F)(F)F)c1)c1cccc(C(F)(F)F)c1	99.1%	–	51.6%	-14.7% (active)	66.7%	73.2%	98.6%	101%	99.8%	90.8%
O=C1N/C(=C\c2ccccc2)c2ncccc21	101%	–	104%	102%	102%	99.2%	119%	104%	105%	91.8%
COc1ccc(/C=N/NC(=O)c2cnn(CC(O)Cc3ccccc3)c2N)cc1OC1CCCC1 (configuration not stated)	77.6%	–	85.6%	69.9%	82.8%	82.4%	107%	92.3%	62.7%	74.2%
COc1cc(/C=C/C(=O)C(=Cc2ccc(F)c(F)c2)C(=O)/C=C/c2ccc(O)c(OC)c2)ccc1O	26%	-31.4% (active)	18.8%	30.7%	32.3%	-82.5% (active)	36%	63.1%	–	–
COc1ccc(OC)c2ncccc12	96.3%	97.4%	–	92%	114%	95.6%	117%	110%	102%	–
COc1ccc(Cn2c(Br)c3c(c2-c2cc(OC)c(OC)c(OC)c2)CCc2sc(N)nc2-3)cc1	18.8%	–	21.8%	28.8%	25.5%	33.5%	33.9%	55.4%	10.1%	-0.745% (active)
C[C@@H](Oc1cc(-c2cnn(C3CC4(CCCNC4)C3)c2)cnc1N)c1c(Cl)ccc(F)c1Cl (some centres not stated)	16.2%	-47.7% (active)	29.5%	15.6%	14.3%	-73% (active)	-67.2% (active)	72.3%	–	–
Cc1nc2cc(Nc3nc(Nc4ccc(F)cc4)nc(N4CCCC4)n3)ccc2n1Cc1ccccc1	-33.4% (active)	-76.1% (active)	-70.9% (active)	–	–	-86% (active)	–	33.6%	-53.4% (active)	–
NC1=NC(c2ccccc2OS(=O)(=O)c2ccc(Br)cc2)n2c(nc3ccccc32)N1 (configuration not stated)	102%	92.1%	86.9%	80.1%	82.7%	–	102%	98.1%	91%	–
O=C(N/N=C/c1ccc2c(c1)OCO2)c1cnn2c1NC(c1ccccc1)C2 (configuration not stated)	28%	–	69.6%	50.2%	32.7%	26.4%	–	62.9%	37.3%	54.8%
O=C(NCc1ccc(F)cc1)C1CN(c2ccc(Cl)cc2)N(c2ccc(Cl)cc2)C1=O (configuration not stated)	45.1%	25.6%	56.6%	61.9%	42%	72.3%	74.9%	78.1%	–	–
COc1ccc2nc(-n3nc(C)cc3C)c(-n3nc(C)cc3C)nc2c1	102%	100%	106%	105%	–	101%	107%	102%	100%	–
CC(C)OC1=C(Cl)C(=O)c2ccccc2C1=O	51.4%	113%	57.4%	69.1%	–	86.5%	101%	90.1%	96.8%	–
COc1cc(-c2ccc3cc(OC)c(OC)c(OC)c3c2)cc(OC)c1OC	42.8%	32.6%	69%	49.5%	68.1%	62.8%	61%	85.4%	–	–
COc1ccc(CSc2nc3cc(OC)c(OC)cc3c(=O)n2-c2ccc(Cl)cc2)cc1	98.6%	–	94.2%	82%	99.4%	98%	107%	99.8%	95.4%	92.9%
O=c1c2c(=NCCN3CCCC3)cc3c(=O)n(CCCN4CCOCC4)c(=O)c4ccc(c(O)n1CCCN1CCOCC1)c2c4-3	-11.8% (active)	–	5.11% (active)	-20.8% (active)	-49.7% (active)	-6.84% (active)	-32.9% (active)	1.06% (active)	-14.9% (active)	-88.8% (active)
CCCCc1ccc(C(O)(CCN2CC3CCC(CC3)C2)c2ccccc2)cc1 (configuration not stated)	65.7%	–	83.3%	94.3%	108%	103%	102%	108%	101%	116%
CCCOC(=O)c1ccc2c(c1)[N+](=O)C(C(=O)c1ccccc1)=C(C(F)(F)F)[N+]2=O	-65.7% (active)	-92.1% (active)	–	-91.5% (active)	-92.4% (active)	-74.7% (active)	-96.8% (active)	-88.9% (active)	–	–
COc1ccc(/C=C2\SC(=O)N(CN3CCN(c4cc5c(cc4F)c(=O)c(C(=O)O)cn5C4CC4)CC3)C2=O)cc1	106%	–	99.8%	97.6%	98.1%	79.9%	112%	100%	97.2%	–
O=C(N/N=C/c1ccc(F)cc1)c1[nH]c2ccc(I)cc2c1-c1ccccc1	–	12.5%	20.4%	20.6%	35.2%	25.8%	67.9%	12%	-30% (active)	51.7%
COc1cc2cc(Oc3ccc(NC(=O)Nc4ccc(Cl)c(C(F)(F)F)c4)cc3)c(C)nc2cc1OCCN1CCCCC1	–	-68% (active)	-76.4% (active)	-55.3% (active)	72.6%	-97.1% (active)	-86% (active)	-51.7% (active)	-76.1% (active)	-57.9% (active)
c1ccc2c(c1)oc1cc3c(cc12)nnc1cccn13	–	103%	97.2%	100%	106%	112%	116%	108%	98.2%	91.7%
COc1cccc(OC)c1OC(=O)c1ccccc1	–	107%	94.8%	106%	97.1%	92.7%	98.2%	104%	96%	82.5%
